This passage reports Inhibition results from ChEMBL document CHEMBL1157539, “Thousands of chemical starting points for antimalarial lead identification” (Nature, 2010).

Format in all cases: functional
In assay [1] the test system is Plasmodium falciparum. In words: GSK_TCMDC: Inhibition of Plasmodium falciparum 3D7 in whole red blood cells, using parasite LDH activity as an index of growth. Test compounds present at 2uM.
The test system of assay [2] is Plasmodium falciparum. Nature of the assay: GSK_TCMDC: Inhibition of Plasmodium falciparum Dd2 in whole red blood cells, using parasite LDH activity as an index of growth. Test compounds present at 2uM.
The subject of the next assay is HepG2. In words: GSK_TCMDC: Percent inhibition of human HepG2 cell line. Test compounds present at 10uM.

The Inhibition is the drop in the measured response relative to a control, in per cent. Read a low Inhibition as a response near the control. As to `NC(=O)COc1cccc2c1CCN(CCN1CCC(NC(=O)c3ccc(-c4ccc(Cl)cc4)cc3)CC1)C2`, the Inhibition is 92% in the assay with Plasmodium falciparum [1], 6% in the assay with Plasmodium falciparum [2] and 44% in the assay on HepG2.

On to `COc1cccc(CNC[C@@H](O)[C@H](Cc2ccccc2)NC(=O)c2cc(OC(C)C)cc(N3CCCCS3(=O)=O)c2)c1.Cl`, for which the Inhibition is given as 95% with Plasmodium falciparum [1], 49% in the assay with Plasmodium falciparum [2] and 8% in the assay on HepG2.

Take `COc1ccc2nccc([C@@H](O)CN3CCC(NC(=O)/C=C/c4ccc5cc(C)[nH]c5c4)CC3)c2c1`: the Inhibition in the assay with Plasmodium falciparum [1] came out at 97%; with Plasmodium falciparum [2], 93%; in the assay on HepG2 it was 7%.

Regarding `CC(=O)Nc1ccc(CN(C)C2CCN(c3cc(NC(=O)c4cccc(C)c4)ccn3)CC2)cc1.O=C(O)C(F)(F)F`, the Inhibition in the assay on Plasmodium falciparum [1] was 94%; with Plasmodium falciparum [2], 13%; in the assay on HepG2, 0%.

On to `COc1cc(Cc2cnc(N)nc2N)ccc1OCc1ccc(NC(C)=O)cc1`, for which the Inhibition was 98% in the assay with Plasmodium falciparum [1], 0% in the assay on Plasmodium falciparum [2] and 9% in the assay on HepG2.

As to `CCn1c(-c2nonc2N)nc2c(-c3cccc(NC(=O)Nc4ccc(C#N)cc4)c3)ncc(OCCCN)c21.O=C(O)C(F)(F)F`, the Inhibition in the assay on Plasmodium falciparum [1] was 85%; in the assay with Plasmodium falciparum [2] it was 80%; in the assay on HepG2, 1%.

Consider `O=C(N[C@@H](Cc1ccccc1)C(=O)NC1CCCc2ccccc21)c1ccc(O)c(-c2ccc(Cl)c(Cl)c2)c1` (some centres not stated), for which the Inhibition is 97% in the assay on Plasmodium falciparum [1], 99% with Plasmodium falciparum [2] and 0% in the assay on HepG2.

Consider `C=CCc1c(C(=O)NCC23CC4CC(CC(C4)C2)C3)nc2ccccc2c1O`, for which the Inhibition is 86% with Plasmodium falciparum [1], 79% with Plasmodium falciparum [2] and 40% with HepG2.

Take `CCc1n[nH]c(C(=O)NC2CCN(CC3(c4ccc(OC)cc4)CCCCC3)CC2)c1C`: the values for the Inhibition with Plasmodium falciparum [1], with Plasmodium falciparum [2] and in the assay with HepG2 were 90%, 90% and 2%, respectively.
